Sampled rows, rich in hits. Any-hit rate of the full collection: about 1.9%.
Vif imaging: blocks HIV Vif function; HEK293T cells, Vif self-association by quenched fluorescence, imaging, 24 h; inhibition, % at 7.49 µM; actives 0.35% (n = 340,000); AID 602346; in the data active = inhibition above about 50%, passing the limit was not always enough; inconclusive = no clear call, values can overlap the other calls; inactive = below about 31%
CaV13 FRET inh: Primary screen for inhibitors of IQ motif and Ca2+-dependent inactivation inhibitor domain binding in CACNA1D, Förster resonance energy transfer in living cells, … | inhibition, % at 12.3 µM | actives 0.098% (n = 340,000) | HEK cells, CFP/YFP FRET ICDI-IQ, plate reader, 10 min; percent FRET-ratio fall versus neutral wells;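 active = mean replicate inhibition of at least 30% and at least 1% of replicates passing that level; inconclusive = only one of the two criteria is met; inactive = neither criterion is met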;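 note: 0% = median of the neutral control wells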
Glyco luc inh: blocks N-linked glycosylation in D54 reporter cells | actives 0.23% (n = 360,000) | AID 588692 | reporter increase, % at 12.5 µM | D54 ERlucT glycosylation luciferase reporter, 24 h; percent of 100 nM tunicamycin response;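 active = mean luciferase reporter signal, scaled so untreated is 0 and the glycosylation-blocking control 100, at or above a set limit in every replicate; inconclusive = mean reaches the limit but not every replicate does; inactive = mean below the limit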;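 note: luciferase carries N-glycosylation sites so blocking glycosylation raises the light; 0% = median of neutral control wells and 100% = median of 100 nM tunicamycin wells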
DSG3 Ab inh: human desmoglein-3 autoantibody binding inhibition; P32926; actives 0.48% (n = 310,000); AID 588358; DSG3-coupled beads, scFv-anti-DSG3-GFP binding, flow cytometry; stronger effect = lower value; binding (percent of control), % at 10 µM;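 active = binding more than 3 SD below its plate's average and above zero; inconclusive = below that plate limit but binding exactly zero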;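 note: hits lower antibody fragment binding to DSG3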
Target sequence (P32926 whole entry, looked up, the tested form may be a part): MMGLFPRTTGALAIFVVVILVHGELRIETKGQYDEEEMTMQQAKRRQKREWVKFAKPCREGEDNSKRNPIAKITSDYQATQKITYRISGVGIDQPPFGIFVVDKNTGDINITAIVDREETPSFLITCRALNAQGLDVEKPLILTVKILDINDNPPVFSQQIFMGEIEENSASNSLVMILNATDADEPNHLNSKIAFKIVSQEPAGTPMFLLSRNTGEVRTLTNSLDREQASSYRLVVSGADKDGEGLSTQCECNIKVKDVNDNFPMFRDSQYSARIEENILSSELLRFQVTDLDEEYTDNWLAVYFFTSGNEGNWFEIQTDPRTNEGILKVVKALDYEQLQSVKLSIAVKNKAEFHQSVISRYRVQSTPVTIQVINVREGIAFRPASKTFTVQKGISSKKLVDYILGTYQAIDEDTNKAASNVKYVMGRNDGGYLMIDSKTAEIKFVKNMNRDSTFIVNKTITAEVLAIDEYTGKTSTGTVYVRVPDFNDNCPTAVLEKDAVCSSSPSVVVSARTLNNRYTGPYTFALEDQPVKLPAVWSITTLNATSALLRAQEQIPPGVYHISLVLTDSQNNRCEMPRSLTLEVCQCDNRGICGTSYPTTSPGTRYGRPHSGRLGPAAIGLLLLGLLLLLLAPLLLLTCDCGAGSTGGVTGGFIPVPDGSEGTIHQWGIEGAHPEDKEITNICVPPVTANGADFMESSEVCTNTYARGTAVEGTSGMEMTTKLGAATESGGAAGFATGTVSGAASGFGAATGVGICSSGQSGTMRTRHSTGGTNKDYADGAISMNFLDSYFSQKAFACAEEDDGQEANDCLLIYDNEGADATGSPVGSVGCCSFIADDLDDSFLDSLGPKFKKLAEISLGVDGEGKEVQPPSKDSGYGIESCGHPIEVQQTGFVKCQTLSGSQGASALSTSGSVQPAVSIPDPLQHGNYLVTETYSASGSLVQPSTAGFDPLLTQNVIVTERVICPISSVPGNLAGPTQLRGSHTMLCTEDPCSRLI
ATG4B inhibitor: inhibitors of human ATG4B cysteine protease. Q9Y4P1. ATG4B cleavage of LC3-PLA2, NBD-HPC fluorescence, 1 h. inhibition, % at 8.33 µM. actives 0.51% (n = 340,000). AID 504462; in the data active = inhibition above about 40%
NSD2 inh: NSD2 (human) methyltransferase inhibition; actives 0.54% (n = 310,000); NSD2 peptide methylation, AlphaScreen, 120 min; AID 743445; inhibition, % at 12.5 µM; O96028
ATG4B confirm: ATG4B (human) inhibition, single-dose confirmed | shares compounds with ATG4B inhibitor | ATG4B protease fluorescent substrate cleavage assay | inhibition, % at 8.33 µM | actives 92% (n = 320); in the data active = inhibition above about 39%
PLA2 counter: PLA2 (human) inhibition in ATG4B counter-screen; inhibition, % at 8.33 µM; actives 66% (n = 1,600); purified PLA2, NBD-C6-HPC fluorescence, 45 min; AID 588402; shares compounds with ATG4B inhibitor
An asterisk follows results filed as active; u = inconclusive; x = not tested or not shown. Cut-off read from the data, not from the text of the source, unless noted: active = inhibition above about 50%; inactive = the rest.

SMILES	Vif imaging	CaV13 FRET inh	Glyco luc inh	DSG3 Ab inh	ATG4B inhibitor	NSD2 inh	PLA2 counter	others
CC(C)[C@H](NC(=O)c1cc2cc(Cl)ccc2n1C)C(=O)N1CCC(C(=O)O)CC1	3	-3	1	95	11	10	x
COc1ccc(-c2cc(-c3ccccc3)nc3ncnn23)cc1	x	-3	2	101	-10	x	x
COc1cccc(OC)c1C(=O)Nc1cccc(-c2nc3ccccc3[nH]2)c1	-2	6	-1	125	53*	-1	62*
CCOc1ccc(CNC(=S)NCc2ccc(OCC)cc2)cc1	1	-4	2	64	0	-1	x
CCC1=NN2C(=N)/C(=C\c3cccn3-c3c(C)cccc3C)C(=O)N=C2S1	-4	1	0	107	84*	9	87*
COc1ccc(N=Nc2ccc(N)nc2N)cc1	-2	-9	-10	93	-2	11	x
Cc1cccc(N2CCN(C(=O)C3CCN(c4ncnc5c4nc4n5CCCCC4)CC3)CC2)c1C	-7	-4	-1	x	63*	11	78*
Cc1cccc(C2NC(c3cccc(C)c3)C(C)C(=O)C2C)c1 (stereo not drawn)	0	-1	-4	105	5	-5	x
FC(F)(F)c1nnc2c(Sc3ccccc3)nc3ccccc3n12	-3	-3	9	x	-8	0	x
Cc1cc(C)cc(NC(=S)NC2CC3CCC(C2)N3Cc2ccco2)c1 (stereo not drawn)	4	-9	-1	123	-4	29	x
CCn1cc(C(=O)OCC(=O)OC2CC(C)CCC2C(C)C)c(=O)c2ccc(C)nc21 (stereo not drawn)	-24	-4	-1	103	71*	7	71*
COc1ccc(CCNC(=O)CCN2C(=O)COc3ccc(C)cc32)cc1OC	-7	-6	-1	101	-1	1	x
NC(=O)C1CCCc2c1n(Cc1ccccc1)c1ccccc21 (stereo not drawn)	-7	-19	-1	101	84*	0	88*
COc1cc2[nH]c(=O)n3nc(-c4ccccc4)nc3c2cc1OC	-2	x	8	x	-18	x	x
O=C(CN1CCCC1)N1c2ccccc2Sc2ccc(C(F)(F)F)cc21	5	0	-4	103	-3	4	x
Nc1nc(=O)n([C@@H]2CS[C@H](CO)O2)cc1F	x	x	x	x	x	-4	x
CC(C)(C)C(=O)Nc1nnc(CSCc2ccccc2F)s1	-10	-3	-7	101	40*	8	40	ATG4B confirm=59*
CCOCCCN1CC(C(=O)NCCc2ccc(C)cc2)CC1=O (stereo not drawn)	3	-5	0	108	3	1	x
COc1ccc(C(=O)CSc2nnc(-c3cc(C)on3)o2)cc1	6	-5	-1	82	-4	0	x
O=C(CSc1nc2c(c(=O)n1-c1ccc(Cl)cc1)SCC2)Nc1nccs1	-24	-4	4	108	61*	x	80*
O=C(Nc1cccc(Cl)c1N1CCCC1)c1ccco1	-3	-3	-2	x	63*	-3	68*
CCOC(=O)CN1C(=O)N[C@@H](c2ccccc2)C(C(C)=O)=C1C	-9	x	2	90	-11	x	x
Cc1ccc(-c2csc(N/N=C/c3ccco3)n2)cc1	1	-5	-4	104	41*	-1	38
Cc1ccc(O)c(N=Cc2cc(Cc3ccccc3)cc([N+](=O)[O-])c2O)c1	4	-5	2	101	79*	0	76*
Oc1ccccc1-c1cc(-c2ccccc2Cl)[nH]n1	-5	-8	-8	96	56*	0	68*
SMILES	Vif imaging	CaV13 FRET inh	Glyco luc inh	DSG3 Ab inh	ATG4B inhibitor	NSD2 inh	PLA2 counter	others
COc1ccc(CCN2CC(C(=O)N(C)CCOc3ccccc3)CCC2=O)cc1 (stereo not drawn)	1	-7	5	100	-2	-2	x
Cc1ccc(S(=O)(=O)N2[C@@H](c3ccc(C(C)(C)C)cc3)C(C(=O)O)=CC[C@H]2c2cccc(Cl)c2)cc1	4	-5	-1	97	41*	x	61*
O=C(/C=C/c1ccc(OCCCF)cc1)NCc1cccc(Cl)c1	-17	x	-4	u	45*	-1	49
C=Cc1ccc(C(=O)N2CCC(n3nnc4ncccc43)CC2)cc1	x	x	x	x	x	0	x
Nc1ncc(Br)cc1S(=O)(=O)Nc1cc(C(F)(F)F)cc(C(F)(F)F)c1	-5	-14	2	96	57*	2	47	ATG4B confirm=56*
COc1cc(OC)cc(-c2nc3ccccc3c(=O)n2OC(=O)c2ccc(Br)cc2)c1	-2	-13	1	88	55*	-30	29	ATG4B confirm=30
COc1ccccc1NC(=S)NCc1ccccc1Cl	-17	-11	0	96	5	-2	x
O=C(C1CCC1)N1CCc2cc(S(=O)(=O)Nc3ccc4c(c3)OCO4)ccc21	-27	0	-3	96	-11	x	x
Cc1ccc(C(C)C)c(OCC(=O)Nc2ccccc2N2CCN(C)CC2)c1	-7	-6	-4	113	54*	13	66*
CCOc1ccc(C2C(C(=O)OC)=CN(CCOC)C=C2C(=O)OC)cc1	-6	-4	0	84	-4	-3	x
CCOc1ccc(Nc2cc3n(c(=O)n2)CCc2cc(OC)c(OC)cc2-3)cc1	-2	-20	0	100	-8	-2	x
Cc1sc2nc(C3CC3)nc(N3CCN(C(=O)c4ccccc4F)CC3)c2c1C	-17	-7	-3	97	54*	0	71*
C/C(CCc1oc2ccc(Br)cc2c1-c1ccc(C)o1)=N/O	-6	-5	-1	110	35	1	x
CCN(Cc1ccccc1)S(=O)(=O)c1ccc(C(=O)N(CCCN(C)C)c2nc3c(C)c(C)ccc3s2)cc1	-5	-7	-7	113	40*	0	50*
Cc1ccccc1-c1nnn(Cc2ccc(F)cc2Cl)n1	-4	-19	-1	109	44*	-6	46
O=S(=O)(NCc1ccccc1)c1ccc(Cl)cc1	5	-4	0	103	-8	8	x
Cc1cc(NS(=O)(=O)c2ccc(Nc3nc(-c4ccc(C)c(C)c4)cs3)cc2)no1	1	-11	3	108	44*	36	38	ATG4B confirm=71*
Cc1c(CCOC(=O)CC23CC4CC(CC(C4)C2)C3)sc[n+]1CC(=O)c1ccccc1	-2	-19	-3	109	5	3	x
O=[N+]([O-])c1cc(/C=N/O)ccc1SCc1ccccc1	-7	-3	-6	107	2	-1	x

High-throughput results: PubChem BioAssay, several laboratories
